Measured values from publication PMC10668032, “Altered binding affinity of SIX1-Q177R correlates with enhanced WNT5A and WNT pathway effector expression in Wilms tumor”.
In all, about 33,000 sequences were measured (“e-score”: median about -0.05, highest 2% from about 0.38 on). Shown is part of a subset that was picked to be rich in the highest values.

biological target: T1, SIX1-Q177R homeodomain (human, UniProt Q15475 108-198, Q177R); experiment: universal protein binding microarray; Universal all-10-mer PBM (8x60K, AMADID 030236), 300 nM GST-tagged protein, Alexa Fluor 488 anti-GST; buffer, salt, pH and temperature not stated (as in Berger); high values mean tight binding; settings: protein: ivt; tags: N-terminal GST; dsDNA, one strand shown
T1 sequence: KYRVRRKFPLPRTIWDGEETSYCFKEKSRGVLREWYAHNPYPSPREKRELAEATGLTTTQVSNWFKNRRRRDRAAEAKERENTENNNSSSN
Method in brief: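 Homeodomains fused to GST were made by in vitro transcription/translation and measured by anti-GST western blot with a recombinant GST standard curve. At 300 nM final concentration, they were applied in duplicate to universal 'all 10-mer' protein binding microarrays (8×60K format).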

Sequence	binding signal [E-score]
AACCCGGG	0.244 ± 0.0275
CCCGACAC	0.45 ± 0.0155
GTTCCGTA	0.188 ± 0.0176
CCCACCCC	0.304 ± 0.0356
ACACAAGG	0.155 ± 0.0571
CCCCACCG	0.228 ± 0.054
CACTATTA	0.158 ± 0.0138
AAATGGTG	0.289 ± 0.00359
ATACCCTG	0.31 ± 0.0148
ACCTACAC	0.4302 ± 0.00419
ACGATACC	0.3575 ± 0.00339
GCCGTGTA	0.419 ± 0.00774
GGGGTGAC	0.16 ± 0.0356
AGGGGTAT	0.3 ± 0.0125
ATTGTGTC	0.219 ± 0.0744
CTACTCCC	0.228 ± 0.0226
GCTAACCC	0.186 ± 0.00969
CCCCTGAC	0.271 ± 0.0456
CACCGGAG	0.328 ± 0.00104
ATACACTG	0.392 ± 0.00512
GCCACACC	0.367 ± 0.0389
AGCGACAC	0.465 ± 0.00955
GCACCACC	0.261 ± 0.00493
AAACCCCT	0.178 ± 0.0353

Sequence	binding signal [E-score]
TGTGCACA	0.21 ± 0.0348
CTGCACAC	0.247 ± 0.0168
ACACATGG	0.185 ± 0.0286
CACCTAGC	0.168 ± 0.00559
AAACACGT	0.307 ± 0.0183
CGTACACG	0.405 ± 0.0112
CACTATAA	0.253 ± 0.0572
CCCTTAAC	0.152 ± 0.0479
CCAGTTTA	0.227 ± 0.00151
AGGTATCA	0.324 ± 0.0386
ACCGGGTA	0.212 ± 0.00998
ACACGTCA	0.323 ± 0.0149
AAACACCG	0.4654 ± 0.00275
ATTTGACA	0.216 ± 0.00896
GGACACCC	0.48 ± 0.00768
CGGCACCA	0.181 ± 0.0154
TACACGAA	0.3773 ± 0.000856
CACCTTCA	0.241 ± 0.0302
ACCGTGTC	0.428 ± 0.0209
GGAGTACC	0.218 ± 0.0355
CGGTGCAA	0.259 ± 0.00579
ACACCGAC	0.475 ± 0.00507
ATACACCA	0.47 ± 0.0019
ATACGCGA	0.151 ± 0.036

Sequence	binding signal [E-score]
CGTGTGCA	0.202 ± 0.0212
CACGGCCC	0.215 ± 0.0365
ACCGAGTG	0.363 ± 0.0115
GGTGTCAA	0.49013 ± 0.000481
ACACACTA	0.267 ± 0.012
GTGTAAAA	0.401 ± 0.049
CTACACTA	0.401 ± 0.013
ACACCTAA	0.4446 ± 0.00441
TACTGATA	0.192 ± 0.0304
CGGTGCGC	0.221 ± 0.0195
ACTCCACA	0.206 ± 0.00721
GCGTCCTA	0.168 ± 0.0119
CCTGACCC	0.159 ± 0.0403
AGACCCCG	0.281 ± 0.0369
GGTGCATA	0.195 ± 0.0199
CACCTACA	0.41 ± 0.00505
GAAGATAC	0.16 ± 0.0546
ACGCCCAG	0.1915 ± 0.000269
GTACGACA	0.297 ± 0.0138
CCGGGGTC	0.323 ± 0.0298
ATCCGAGG	0.1653 ± 0.000757
ACCCCCCT	0.302 ± 0.0219
GCGTTACA	0.201 ± 0.00911
AAAGTGTT	0.285 ± 0.0563

Sequence	binding signal [E-score]
ACCCTTAG	0.172 ± 0.00692
CTAGCACC	0.203 ± 0.0347
TCTAGACA	0.155 ± 0.0039
GGATACAA	0.161 ± 0.00762
CCCTCGAC	0.176 ± 0.00448
GCGAACAC	0.4086 ± 0.0011
ATACCGTG	0.301 ± 0.0379
GTGTTCTA	0.392 ± 0.00814
GAGGGTGC	0.237 ± 0.0114
AGAGTCAT	0.1867 ± 0.000552
ATGGAGTG	0.274 ± 0.0146
GTATCCTA	0.187 ± 0.00559
ACACTTTG	0.31 ± 0.0292
CCCCACTC	0.18 ± 0.00661
ACGGGGTA	0.233 ± 0.00738
ACCCTCCG	0.271 ± 0.0147
GACCACAC	0.269 ± 0.0108
ACACCCAA	0.4542 ± 0.000742
CCGCGACA	0.241
CAAAACAC	0.321 ± 0.0321
CACTTATG	0.161 ± 0.0539
ACACCTAT	0.448 ± 0.00643
